Screening data from PubChem BioAssay.
GalR3 antag = blocks the human galanin receptor 3; O60755; HEK293 GalR3-CNG cAMP membrane potential fluorescence; galR3 body fused to GalR1 C-terminus; inhibition, % at 3 µM; 360,000 compounds, 0.44% hits;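 active = inhibition above the screen-wide average plus 3 SD, cut at about 13% in these data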;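 note: forskolin and galanin both at EC90 stimulate the cells; cAMP rise reported by CNG channel membrane potential dye signal; 0% = forskolin plus galanin with DMSO and 100% = forskolin alone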
Target sequence (O60755 1-299 limits assumed): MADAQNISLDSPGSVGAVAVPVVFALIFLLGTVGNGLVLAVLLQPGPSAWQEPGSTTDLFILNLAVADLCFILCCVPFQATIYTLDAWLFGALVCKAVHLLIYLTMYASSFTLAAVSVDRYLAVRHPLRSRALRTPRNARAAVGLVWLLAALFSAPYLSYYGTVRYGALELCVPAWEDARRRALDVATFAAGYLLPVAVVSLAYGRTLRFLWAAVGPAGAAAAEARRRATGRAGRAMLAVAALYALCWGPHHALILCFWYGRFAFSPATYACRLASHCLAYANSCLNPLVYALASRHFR
SRC2 inh = inhibits human steroid receptor coactivator 2. Q15596. HEK293 GAL4-SRC2 luciferase reporter, luminescence. inhibition, % at 9 µM. 370,000 compounds, 0.17% hits. AID 651957;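 active = inhibition above the mean inhibition of all tested compounds plus 3 SD, set per campaign, cut at about 52% in these data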;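 note: 0% = DMSO treated cells and 100% = cells given Gossypol at 36 µM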
NCOA1 inh = inhibitors of human steroid receptor coactivator 1 (SRC1) | Q15788 | HEK293 GAL4-SRC1 luciferase reporter, luminescence | inhibition, % at 3.6 µM | 360,000 compounds, 0.12% hits;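 active = inhibition above the campaign mean plus 3 SD, with each screening campaign given its own cutoff, cut at about 60% in these data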;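 note: 0% = DMSO treated cells and 100% = gossypol at 36 µM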
LRH-1 inv ag = inverse agonists of human LRH-1 (NR5A2) | 360,000 compounds, 0.13% hits | HEK293T StAR-luciferase reporter, LRH-1 transfected, 24 h | inhibition, % at 3.6 µM | AID 602396 | O00482;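 active = inhibition above the mean inhibition of all tested compounds plus 3 SD, cut at about 73% in these data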;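 note: 0% = DMSO wells and 100% = reporter-only cells lacking LRH-1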
SRC3 inh = inhibitors of human steroid receptor coactivator 3 (SRC3). 360,000 compounds, 0.17% hits. HEK293 GAL4-SRC3 luciferase reporter, luminescence. Q9Y6Q9. inhibition, % at 3.6 µM. AID 588352;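 active = inhibition above a per-campaign cutoff, the mean of all compounds plus 3 SD, cut at about 60% in these data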;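 note: 0% = DMSO-treated cells and 100% = gossypol-treated cells at 36 µM; higher means less SRC3-driven luciferase light from the GAL4 reporter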
COUP-TFII inh = inhibitors of human COUP-TFII (NR2F2); P24468; HEK293T NGFI-A luciferase reporter, luminescence; inhibition, % at 8.6 µM; 370,000 compounds, 0.7% hits;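 active = inhibition above a per-plate cutoff, mean inhibition of test wells between control levels plus 3 SD, cut at about 38% in these data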;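 note: cells cotransfected with COUP-TFII expression vector driving the NGFI-A reporter; 0% = median of COUP-TF2 test wells and 100% = reporter-only cells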
Gal4-VP16 ctr = counter-screen for COUP-TFII antagonists: inhibitors of VP16; shares compounds with COUP-TFII inh; HEK293 Gal4-VP16 luciferase reporter, luminescence; inhibition, % at 8.5 µM; 2,500 compounds, 25% hits; in the data active = inhibition above about 13%
NR2F2 inh conf = confirmation of human COUP-TFII (NR2F2) inhibitors | shares compounds with COUP-TFII inh | HEK293 NGFI-A luciferase reporter, luminescence | inhibition, % at 8.5 µM | 2,500 compounds, 45% hits | AID 687008;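 active = mean inhibition over three repeats above a set limit taken from the earlier primary screen, cut at about 38% in these data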;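 note: 100% = cells given the luciferase reporter alone without the COUP-TF2 vector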
Active calls of the source: *; / = no result shown. In the library only some 1.1% were active in any assay of this set; here they are far more common.

SMILES	GalR3 antag	SRC2 inh	NCOA1 inh	LRH-1 inv ag	SRC3 inh	COUP-TFII inh	Gal4-VP16 ctr	NR2F2 inh conf
Cc1ccc(CN2CCCCC(NC(=O)c3ccc(COc4ccccc4)cc3)C2=O)cc1 (stereo unspecified)	/	18	/	/	/	51*	-10	23
CCOC(=O)c1csc(NC(=O)C2CCCN(S(=O)(=O)c3ccc([N+](=O)[O-])cc3)C2)n1 (stereo unspecified)	/	14	/	/	/	46*	-7	23
O=C(c1ccco1)N1CCN=C1SCc1cccc(F)c1	1	4	1	-47	9	23	/	/
NC(=O)c1ccsc1NC(=O)COC(=O)Cc1ccsc1	0	-71	-16	-8	12	14	/	/
CN(CCc1ccccc1)C(=O)c1ccc(NC(=O)Cc2ccc(NC(=O)C3CCCN(C(=O)CCc4ccccc4)C3)cc2)cc1 (stereo unspecified)	-8	21	20	54	32	73*	3	72*
CCN(CC(=O)Nc1c(F)cccc1F)C(=O)CSCC(=O)Nc1cc(C)on1	-2	24	1	-9	15	12	/	/
CC(=O)N1CCCc2cc(S(=O)(=O)N3CCCC(C(=O)N4CCN(c5ccccc5)CC4)C3)ccc21 (stereo unspecified)	-9	13	-3	20	15	41*	10	29
COc1ccc(OCCNC(=O)c2ccc3nc(C)c(N(C)C(=O)CCc4ccccc4)n3c2)cc1	-3	45	13	-1	1	85*	-15	3
COc1ccc(Cl)cc1C(=O)CSc1nnnn1C1CCCC1	-6	-32	4	6	-13	-5	/	/
OCCNCCOc1ccccc1-c1ccccc1	-9	-28	-27	-15	0	10	/	/
CC1(C(=O)NCc2cccnc2)Cc2c(-c3cccc(C(F)(F)F)c3)ccnc2O1 (stereo unspecified)	-3	6	1	-2	-26	39*	-8	7
Cc1cccc(-c2nnc3n2N=C(c2ccccc2)CS3)c1	-3	10	-10	29	13	14	/	/
CSc1ccc(CN(C)C(=O)c2cccc(S(=O)(=O)N3CCN(Cc4ccccc4)CC3)c2)cc1	-2	10	2	23	32	41*	-5	24
O=C(c1cccc(S(=O)(=O)N2CCN(c3ccccc3)CC2)c1)N1CCCC(C(F)(F)F)C1 (stereo unspecified)	-4	-13	21	-2	16	7	/	/
COc1ccc(NC(=O)C2Cc3c(-c4ccc(NC(C)=O)cc4)ccnc3O2)cc1OC (stereo unspecified)	-2	2	8	18	-8	-5	/	/
Cn1c(=O)cc(OCCCC(=O)Nc2cc(-c3cn[nH]c3)ccn2)c2ccccc21	/	/	/	/	/	55*	35*	36
Cc1ccc(C)c(NC(=O)CN(C)C(=O)c2cccc(S(=O)(=O)N3CCN(Cc4ccccc4)CC3)c2)c1	1	23	-5	7	28	45*	-4	31
CC1CCCC=CC2CC(OC(=O)CN(C)C)CC2C(O)C=CC(=O)O1 (stereo unspecified)	0	3	0	37	51	51*	16*	16
COc1cccc(CNc2nc3cc(-c4ccsc4)sc3c(=O)n2C)c1OC	-6	24	25	29	-13	66*	5	46*
COc1ccc(NC(=O)c2cccc([N+](=O)[O-])c2)cc1	-5	-35	-31	2	-36	-15	/	/
COc1ccc(NC(=O)c2ccc(Cl)c(S(=O)(=O)N3CCc4ccccc4C3)c2)cn1	5	6	9	28	17	68*	-3	18
CCc1nc2ccc(C(=O)N(CC)CCN(C)C)cn2c1N(C)C(=O)c1cccc(OC)c1	-7	1	1	-1	3	-5	/	/
Cc1ccc(S(=O)(=O)Nc2ccc3nc(C)sc3c2)cc1	/	/	16	20	16	/	/	/
C[n+]1c2n(c3ccccc31)N=C(c1ccc(Cl)cc1)CS2	-4	17	25	34	30	54*	6	36
O=C(CSc1nc2ccccc2nc1N1CCCCC1)NCc1ccc(Cl)cc1Cl	/	-2	/	/	/	-1	/	/
SMILES	GalR3 antag	SRC2 inh	NCOA1 inh	LRH-1 inv ag	SRC3 inh	COUP-TFII inh	Gal4-VP16 ctr	NR2F2 inh conf
N#Cc1ccc(OCCCN2CCC(C(O)(c3ccccc3)c3ccccc3)CC2)cc1	-9	16	/	/	/	6	/	/
CC(C)C(Sc1nc(-c2ccccc2)cc(-c2ccccc2)c1C#N)C(=O)O (stereo unspecified)	-4	-14	-14	6	-32	38*	2	6
COc1ccc(CC(=O)N2CCN(C(=O)Cc3ccc(OC)cc3)CC2)cc1	-3	-12	-14	0	-7	0	/	/
Cc1cc(NS(=O)(=O)c2ccc(NC(=O)CSc3nc4sc(C)c(C)c4c(=O)n3Cc3ccco3)cc2)nc(C)n1	/	-9	/	/	/	11	/	/
Cc1nn(C)c(C)c1CN(Cc1nc(CCC(C)C)no1)C(C)C	92*	19	19	48	19	66*	3	62*
O=C(CN1C(=O)C(c2ccc(F)cc2)=NC12CCCC2)Nc1ccc(F)cc1	/	21	16	41	24	39*	-5	28
C=CCC1(CC=C)CCCN1C(=O)c1cc(COc2cccc(OC)c2)on1	-10	20	20	-2	4	-3	/	/
Cc1nn(Cc2ccc(C(=O)NC(C)(C)C)o2)c(C)c1Br	-5	37	17	10	3	48*	1	34
CC1(Cc2ccc3ccccc3n2)C(=O)Nc2ccc(OC(F)(F)F)cc21 (stereo unspecified)	-5	14	-1	16	-1	90*	0	10
CN(C)c1ccc(CC(=O)N2CCCCC2c2cc(C(=O)Nc3ccccc3Cl)no2)cc1 (stereo unspecified)	-5	22	7	17	5	48*	2	26
C[C@H](O)[C@@H]1CN2CCc3c([nH]c4cccc(-c5ccccc5)c34)[C@@H]2C[C@@H]1N(C)C(=O)C1CCCCC1	/	13	/	/	/	-5	/	/
O=S1(=O)CC2c3ccc(F)cc3CN2CN1Cc1ccc(F)cc1 (stereo unspecified)	/	-16	/	/	/	0	/	/
O=C(N/N=C/c1ccccc1O)c1ccncc1	2	11	20	-1	36	-3	/	/
O=C(CN1C(=O)c2ccccc2S1(=O)=O)c1cccc(Br)c1	0	-16	3	12	11	2	/	/
